From PubChem BioAssay
Activity calls are given as the source filed them.

Experiments:
[1] = E. coli DRC41 culture turbidity changes, primary screen, E. coli filamentation inducer project, strain DRC41, OD650, 48 h (AID 1152);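 further: E. coli MC1000 strain DRC41 lacking acrAB efflux pump and sulA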; conditions: E. coli DRC41 (acrAB sulA), higher = more signal, called active from +8 up or from −8 down
[2] = small-molecule binders of probe aLefty1, primary screen, biochemical, small-molecule microarray, 635/667 nm fluorescence (AID 1153); conditions: higher = more signal;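 further: score merges spot fluorescence with signal-to-noise ratio from the scanned slide images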
[3] = PSAC antagonists in infected red cells, primary screen, cell-based, P. falciparum Indochina, OD700, 1 h (AID 1154); conditions: P. falciparum Indochina infected RBC osmotic lysis, higher = more signal, called active from +8 up or from −8 down
[4] = PSAC antagonists in infected red cells, primary screen, cell-based, P. falciparum Indochina, OD700, 2 h (AID 1155);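 further: lysis reports solute entry through the parasite surface anion channel PSAC; channel blockers reduce lysis of infected cells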; conditions: P. falciparum Indochina infected erythrocytes, osmotic lysis OD700; higher = more signal, called active from +8 up or from −8 down
[5] = osmotic lysis modulators in infected erythrocytes, primary screen, PSAC antagonist project, cell-based, P. falciparum Indochina, OD700, 3 h (AID 1156); conditions: higher = more signal, called active from +8 up or from −8 down
[6] = PSAC antagonists in infected red cells, primary screen, cell-based, P. falciparum Indochina, OD700, 18 h (AID 1157); conditions: P. falciparum Indochina infected erythrocytes, osmotic lysis OD700, 18 h; higher = more signal, called active from +8 up or from −8 down
[7] = modulators of S6 phosphorylation in cells, primary screen, cell-based, A549, cytoblot, luminescence, serum-stimulated (AID 1158); conditions: A549 phospho-S6 cytoblot, 5 h, higher = more signal;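 further: serum-stimulated A549 lung adenocarcinoma cells; signal is phosphorylated S6 detected by cytoblot immunostaining with HRP secondary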
[8] = target: NADPH oxidase 2 (Homo sapiens) (UniProt P04839); experiment: NOX2-dependent H2O2 signal modulators, primary screen, NOX inhibitor project, cell-based, HEK293-NOX2, PMA-stimulated, Amplex Red fluorescence (AID 1159); conditions: 45 min, higher = more signal, called active from +8 up or from −8 down; further: test concentration not given here
Chain of NADPH oxidase 2 (Homo sapiens) (P04839 whole entry, looked up): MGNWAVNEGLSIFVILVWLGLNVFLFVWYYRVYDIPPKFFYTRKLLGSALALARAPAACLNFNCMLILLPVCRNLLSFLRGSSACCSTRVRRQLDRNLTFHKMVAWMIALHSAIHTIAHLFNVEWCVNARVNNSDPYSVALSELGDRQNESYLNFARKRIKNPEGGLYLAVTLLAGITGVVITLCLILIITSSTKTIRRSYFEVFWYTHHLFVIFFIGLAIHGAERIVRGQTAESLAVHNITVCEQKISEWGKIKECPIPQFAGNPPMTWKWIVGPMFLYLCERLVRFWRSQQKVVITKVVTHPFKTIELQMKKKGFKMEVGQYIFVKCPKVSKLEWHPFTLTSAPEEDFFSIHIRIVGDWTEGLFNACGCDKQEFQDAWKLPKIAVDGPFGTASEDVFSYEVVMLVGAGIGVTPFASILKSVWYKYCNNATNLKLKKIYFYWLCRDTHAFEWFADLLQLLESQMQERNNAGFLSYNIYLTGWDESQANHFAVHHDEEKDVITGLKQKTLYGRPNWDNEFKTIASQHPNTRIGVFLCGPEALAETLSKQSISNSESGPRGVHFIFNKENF

[9] = target: NADPH oxidase 4 (Homo sapiens) (UniProt Q9NPH5); experiment: NOX4-dependent H2O2 signal modulators, primary screen, NOX inhibitor project, cell-based, HEK293-NOX4, tetracycline-induced, Amplex Red fluorescence (AID 1160); conditions: 45 min, higher = more signal, called active from +8 up or from −8 down
Chain of NADPH oxidase 4 (Homo sapiens) (Q9NPH5 whole entry, looked up): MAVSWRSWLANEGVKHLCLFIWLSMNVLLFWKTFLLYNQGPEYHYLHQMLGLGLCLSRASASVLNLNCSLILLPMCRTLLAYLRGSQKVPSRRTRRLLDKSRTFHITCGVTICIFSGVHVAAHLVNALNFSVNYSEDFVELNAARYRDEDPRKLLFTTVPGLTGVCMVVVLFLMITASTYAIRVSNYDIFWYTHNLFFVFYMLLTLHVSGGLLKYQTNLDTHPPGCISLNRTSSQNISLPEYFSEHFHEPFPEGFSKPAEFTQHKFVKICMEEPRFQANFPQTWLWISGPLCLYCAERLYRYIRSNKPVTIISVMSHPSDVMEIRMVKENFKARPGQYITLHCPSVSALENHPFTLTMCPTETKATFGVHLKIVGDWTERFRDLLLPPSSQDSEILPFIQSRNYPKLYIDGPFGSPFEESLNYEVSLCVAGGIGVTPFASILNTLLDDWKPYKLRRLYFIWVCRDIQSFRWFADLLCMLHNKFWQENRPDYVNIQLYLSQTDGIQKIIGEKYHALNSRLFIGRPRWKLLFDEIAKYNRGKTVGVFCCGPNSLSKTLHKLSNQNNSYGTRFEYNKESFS

[10] = target: NADPH oxidase 5 (Homo sapiens) (UniProt Q96PH1); experiment: NOX5-dependent H2O2 signal modulators, primary screen, NOX inhibitor project, cell-based, HEK293-NOX5, Amplex Red fluorescence (AID 1161); conditions: HEK293-NOX5, ionomycin, 45 min, higher = more signal
Chain of NADPH oxidase 5 (Homo sapiens) (Q96PH1 whole entry, looked up): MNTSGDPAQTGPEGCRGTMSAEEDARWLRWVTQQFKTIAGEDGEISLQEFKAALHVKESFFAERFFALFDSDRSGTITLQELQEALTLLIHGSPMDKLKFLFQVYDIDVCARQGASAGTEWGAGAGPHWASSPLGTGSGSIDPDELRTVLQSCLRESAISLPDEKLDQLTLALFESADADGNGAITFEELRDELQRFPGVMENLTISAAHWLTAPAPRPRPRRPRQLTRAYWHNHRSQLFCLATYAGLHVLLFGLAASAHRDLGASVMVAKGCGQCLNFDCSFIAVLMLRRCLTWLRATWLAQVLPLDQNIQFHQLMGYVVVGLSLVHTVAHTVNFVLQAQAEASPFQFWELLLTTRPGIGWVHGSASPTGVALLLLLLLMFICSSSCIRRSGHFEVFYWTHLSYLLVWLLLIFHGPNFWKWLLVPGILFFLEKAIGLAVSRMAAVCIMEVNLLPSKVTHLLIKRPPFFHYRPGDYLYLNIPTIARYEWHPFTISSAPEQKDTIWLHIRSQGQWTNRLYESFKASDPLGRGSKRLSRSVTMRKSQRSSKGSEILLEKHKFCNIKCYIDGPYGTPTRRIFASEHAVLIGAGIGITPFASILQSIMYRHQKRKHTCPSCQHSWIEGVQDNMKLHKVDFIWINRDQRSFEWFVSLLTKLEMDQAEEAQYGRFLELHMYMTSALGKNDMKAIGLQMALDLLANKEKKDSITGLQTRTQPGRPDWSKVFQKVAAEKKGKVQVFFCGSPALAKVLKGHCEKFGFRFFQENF

[11] = A549 cell viability effects, profiling panel, calcein-AM fluorescence, 48 h, basal (AID 1162); conditions: higher = more signal; further: test concentration not given here
[12] = adipocyte viability effects, profiling panel, cell-based, 3T3-L1 adipocytes, calcein-AM fluorescence, 48 h, basal (AID 1163); conditions: 3T3-L1 adipocytes viability, higher = more signal; further: test concentration not given here
[13] = HepG2 cell viability effects, profiling panel, calcein-AM fluorescence, 48 h, basal (AID 1164); conditions: higher = more signal; further: test concentration not given here
[14] = MM1S cell viability effects, profiling panel, calcein-AM fluorescence, 48 h, basal (AID 1165); conditions: higher = more signal;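 further: viability of MM1S multiple myeloma cells under basal unstimulated conditions; test concentration not given here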
[15] = basal RPMI8226 viability, no added stimulus, profiling panel, cell-based, calcein-AM fluorescence, 48 h, PK04 Diversity Set (AID 1166); conditions: RPMI8226 myeloma viability, higher = more signal;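 further: cells grown under basal conditions without added stimulus; test concentration not given here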
[16] = basal HepG2 mitochondrial membrane potential changes, profiling panel, cell-based, JC-1 fluorescence, 24 h, 100 nL compound (AID 1167); conditions: higher = more signal; further: test concentration not given here
[17] = basal 3T3-L1 adipocyte mitochondrial potential changes, profiling panel, cell-based, JC-1 fluorescence, 3T3-L1 adipocytes, 24 h, 100 nL compound (AID 1168); conditions: JC-1 mitochondrial fluorescence, higher = more signal, called active from +8 up or from −8 down; further: test concentration not given here
[18] = basal RPMI8226 mitochondrial membrane potential changes, profiling panel, cell-based, JC-1 fluorescence, 24 h, 100 nL compound (AID 1169); conditions: RPMI8226 myeloma, JC-1 mitochondrial potential fluorescence, higher = more signal; further: test concentration not given here
[19] = basal MM1S mitochondrial membrane potential changes, profiling panel, cell-based, JC-1 fluorescence, 24 h, 100 nL compound (AID 1170); conditions: higher = more signal; further: test concentration not given here
[20] = A549 lung cancer cell viability effects, profiling panel, resazurin fluorescence, 24 h, PK04 Diversity Set (AID 1171); conditions: higher = more signal, called active from +8 up or from −8 down; further: test concentration not given here

| SMILES | z-score [1] | composite z-score [2] | z-score [3] | z-score [4] | z-score [5] | z-score [6] | z-score [7] | z-score [8] | z-score [9] | z-score [10] | z-score [11] | z-score [12] | z-score [13] | z-score [14] | z-score [15] | z-score [16] | z-score [17] | z-score [18] | z-score [19] | z-score [20] |
| --- | --- | --- | --- | --- | --- | --- | --- | --- | --- | --- | --- | --- | --- | --- | --- | --- | --- | --- | --- | --- |
| CCOC(=O)C1=CCC(c2cc3ccccc3[nH]2)NC1 (stereo not given) | -0.92 (inactive) | 0.3 | 6.29 (inactive) | 1.16 (inactive) | 2.48 (inactive) | 0.829 (inactive) | 0.0315 | -0.246 (inactive) | 0.0972 (inactive) | 0.287 | -0.35 | -0.709 | 1.08 | 1.13 | 0.255 | 0.4 | 1.17 (inactive) | -0.0143 | -1.26 | -0.412 (inactive) |
| CN(C)c1ccc(C(O)C2C=CC3C(=O)N(c4ccccc4)C(=O)C3N2Nc2ccccc2F)cc1 (stereo not given) | -1.4 (inactive) | 0.284 | 4.37 (inactive) | 1.2 (inactive) | 0.252 (inactive) | 0.586 (inactive) | -0.288 | -2.5 (inactive) | -4.43 (inactive) | -3.99 | -0.225 | -0.528 | -0.799 | -0.343 | -1.18 | -2.24 | -1.08 (inactive) | 0.109 | -0.0359 | -0.416 (inactive) |
| COC(=O)CC=C[C@@H](C)[C@H](OC)c1ccccc1Br | -0.119 (inactive) | -0.245 | 0.727 (inactive) | 0.716 (inactive) | 0.216 (inactive) | 0.367 (inactive) | -0.0689 | -0.524 (inactive) | 0.055 (inactive) | -0.297 | 0.408 | -0.662 | 0.99 | -0.154 | -1.15 | 0.845 | -0.288 (inactive) | 0.0131 | -0.515 | -0.0428 (inactive) |
| CC(C)=CCCC(C)=CCON=C1[C@H]2CCn3c(=O)n(C)c(=O)n3[C@H]2[C@H](O)[C@@H]2O[C@H]12 | 0.459 (inactive) | -0.115 | 0.306 (inactive) | 0.197 (inactive) | 0.0128 (inactive) | 0.0078 (inactive) | -0.48 | -2.6 (inactive) | 0.0699 (inactive) | 0.43 | 0.717 | -0.326 | 1.11 | 0.114 | -0.183 | 0.46 | -0.14 (inactive) | -0.2 | -0.731 | -0.83 (inactive) |
| O=C1[C@H]2[C@H]3[C@H](O)[C@H](O)CC(=NOCc4ccccc4)[C@H]3CC[C@H]2C(=O)N1C[C@@H]1CCCO1 | 0.144 (inactive) | 0.0455 | 5.97 (inactive) | 0.673 (inactive) | -0.0092 (inactive) | 0.479 (inactive) | 0.067 | 0.421 (inactive) | 0.511 (inactive) | -1.46 | 0.0598 | -0.247 | -0.85 | -0.306 | 0.422 | -0.528 | -1.13 (inactive) | -0.669 | -0.153 | 0.469 (inactive) |
| CO[C@@H]1COC(=O)CC=C[C@@H](C)[C@@H]2C=C[C@@H](O)[C@@H](COC(=O)CC=C[C@H]1C)O2 | 0.301 (inactive) | -0.012 | 0.118 (inactive) | -1.35 (inactive) | -1.66 (inactive) | -1.73 (inactive) | 0.805 | -0.0926 (inactive) | 0.492 (inactive) | 0.957 | 0.852 | 0.572 | 1.4 | 0.349 | 1.01 | 1.33 | 0.95 (inactive) | -1.01 | 1.48 | -0.299 (inactive) |
| C#CCCCON=C1C[C@@H](O)[C@@H](O)[C@@H]2[C@@H]3C(=O)N([C@@H](C)c4ccccc4)C(=O)[C@@H]3CC[C@H]12 | -1.08 (inactive) | 0.75 | 0.553 (inactive) | -0.645 (inactive) | -0.318 (inactive) | -2.13 (inactive) | -0.235 | -0.599 (inactive) | -1.21 (inactive) | 0.579 | -0.858 | -0.0991 | -0.106 | 0.348 | -1.39 | 0.359 | 0.114 (inactive) | 0.234 | -0.53 | -0.0314 (inactive) |
| C/C=C\[C@@H](NCc1ccccc1Br)[C@@H](O)Cc1ccccc1 | -1.43 (inactive) | 0.0927 | -0.222 (inactive) | -1.35 (inactive) | 0.0141 (inactive) | -2.52 (inactive) | 0.365 | -0.239 (inactive) | -1.49 (inactive) | -2.69 | -1.17 | 1.43 | -1.44 | -1.53 | -3.29 | -1.34 | 0.0182 (inactive) | -0.926 | -0.0951 | -0.29 (inactive) |
| CO[C@H]1COC(=O)[C@@H]2CCCN2C(=O)[C@@H](C)COC(=O)CC=C[C@@H]1C | 0.737 (inactive) | -0.198 | 0.464 (inactive) | 0.279 (inactive) | 0.61 (inactive) | 0.27 (inactive) | -0.552 | -0.281 (inactive) | 0.0546 (inactive) | -0.48 | 0.12 | -0.142 | -0.364 | -0.122 | 0.358 | 0.00983 | -0.418 (inactive) | 0.604 | 0.0689 | 0.314 (inactive) |
